PubChem BioAssay
The other results are listed elsewhere or left out. Calls of active or inactive are those of the source. Unless noted, how the calls were made is not given here.

experiment: Apaf-1 inhibitors, single-dose retest, confirmation, biochemical, fluorescence, DEVD-Rh110, 20 µM (AID 504614;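 active means mean inhibition of at least 40% at 20 µM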;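 further: plate controls were DMSO wells for no effect and DEVD-CHO caspase inhibitor control wells for full effect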); conditions: reconstituted apoptosome, caspase-3 DEVD-Rh110 fluorescence; at 20 µM; stronger effect = higher value

| Structure (SMILES) | inhibition |
| --- | --- |
| CN1CCN(CCCNC(=O)c2ccc(/C=C3\Oc4ccccc4N(Cc4ccc(Cl)cc4)C3=O)cc2)CC1 | 39.1% (inactive) |
| CC(C)Cn1c(N)c(C(=O)NCc2cccs2)c2nc3ccccc3nc21 | 38.4% (inactive) |
| Cc1ccc(N=C2NC(=O)/C(=C/C=C/c3ccco3)S2)cc1C | 26.1% (inactive) |
| COCCNC(=O)Nc1ccc2nc(-c3ccco3)c(-c3ccco3)nc2c1 | 40.9% (active) |
| COc1ccc(S(=O)(=O)/N=C2\C=C(NS(=O)(=O)c3ccccc3)C(=O)c3ccccc32)cc1 | 52.3% (active) |
| CCn1cc(CN2CCC(C(=O)Nc3cccc(-c4cccc(Cl)c4)c3)CC2)c(C)n1 | 12.8% (inactive) |

experiment: Rh110 fluorescence interference by putative Apaf-1 inhibitors, confirmation, artefact control for Apaf-1 inhibitor project, biochemical, 20 µM (AID 504615;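 active means signal rise of 40% or more at 20 µM, treated as a fluorescence artifact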); conditions: quenched caspase reaction, at 20 µM, stronger effect = higher value

| Structure (SMILES) | activation (fluorescence interference) |
| --- | --- |
| CN1CCN(CCCNC(=O)c2ccc(/C=C3\Oc4ccccc4N(Cc4ccc(Cl)cc4)C3=O)cc2)CC1 | 6.39% (inactive) |
| CC(C)Cn1c(N)c(C(=O)NCc2cccs2)c2nc3ccccc3nc21 | 5.03% (inactive) |
| Cc1ccc(N=C2NC(=O)/C(=C/C=C/c3ccco3)S2)cc1C | 20.6% (inactive) |
| COCCNC(=O)Nc1ccc2nc(-c3ccco3)c(-c3ccco3)nc2c1 | -1.4% (inactive) |
| COc1ccc(S(=O)(=O)/N=C2\C=C(NS(=O)(=O)c3ccccc3)C(=O)c3ccccc32)cc1 | -7.09% (inactive) |
| CCn1cc(CN2CCC(C(=O)Nc3cccc(-c4cccc(Cl)c4)c3)CC2)c(C)n1 | 5.12% (inactive) |

experiment: inhibition of Brca1/Bard1 split-luciferase complementation, confirmation, counter-screen for Mdm2/MdmX interaction inhibitor project, luminescence, single concentration (AID 504668); conditions: Brca1/Bard1 bimolecular luciferase complementation counterscreen, at 8 µM, stronger effect = higher value

| Structure (SMILES) | inhibition |
| --- | --- |
| CN(C)CCN(C(=O)/C=C/c1cccs1)c1nc2c(F)cc(F)cc2s1 | 28.9% (active) |
| CCCC(=O)NC(c1cccs1)c1cc(Cl)c2cccnc2c1O (stereo unspecified) | 24.8% (active) |
| COc1ccc2nc(NC(=O)/C=C/c3ccc4c(c3)OCO4)sc2c1 | 35.2% (active) |
| Cc1ccc(C(=O)N2C(CC(=O)Nc3ccc(Cl)cc3)C(=O)NC3CCCCC32)cc1 (stereo unspecified) | 24.8% (active) |
| CC1CCN(CCCNC(=O)c2ccc3c(Cl)c4c(nc3c2)CCCC4)CC1 | 30.3% (active) |
| CC(C)=CCc1c2c(c(O)c3c(=O)c4c(oc13)-c1cc(O)c(O)cc1OC4C=C(C)C)C=CC(C)(C)O2 (stereo unspecified) | 34.4% (active) |
| COc1cccc(-c2sc3ccc(OC)cc3c2-c2ccc(OCCN3CCCC3)cc2)c1 | 27.8% (active) |
| c1ccc(CNc2nc(-c3ccccn3)nc3ccccc23)cc1 | 23.3% (active) |
| COc1ccc(C(C)=O)cc1CSc1nnc(-c2ccc(Cl)cc2)n1-c1ccccc1 | 25.6% (active) |
| CCOc1cc(/C=N/NC(=O)Cc2ccc(C(F)(F)F)cc2[N+](=O)[O-])c(Br)cc1OC | 30.8% (active) |
| O=C1[C@H]2[C@@H](c3ccc(F)cc3)N3C(=O)N(c4ccc(Br)cc4)C(=O)[C@@]3(Cc3ccccc3)[C@H]2C(=O)N1C1CCCCC1 | 26.6% (active) |
| CCOc1cc(/C=C2/NC(=O)N(CC(=O)Nc3cccc(C)c3)C2=O)ccc1OC | 32.2% (active) |
| Cc1cccc(NS(=O)(=O)c2ccc(C)c(C(=O)OCC(=O)Nc3cc(C)on3)c2)c1 | 32.1% (active) |
| Cc1cccc(NC(=O)[C@H](Cc2c[nH]c3ccccc23)NC(=O)[C@@H]2Cc3ccccc3CN2)c1 | 26.6% (active) |
| O=C(N/N=C(\Cc1ncc[nH]1)c1ccccc1)c1cccnc1 | 33.1% (active) |
| Cc1cccc(NC(=S)N(CCCN2CCCC2)Cc2cccn2Cc2ccc(Cl)cc2)c1 | 23.4% (active) |
| COc1cccc(Nc2nc(NCCO)c3ccccc3n2)c1 | 27.7% (active) |

| Structure (SMILES) | inhibition |
| --- | --- |
| Cc1cc(C)cc(OCc2nc3ncc(Br)cc3[nH]2)c1 | 30.8% (active) |
| O=C(/C=C/c1ccccc1)NC(NC(=S)Nc1cc(Cl)ccc1Cl)C(Cl)(Cl)Cl (stereo unspecified) | 31.2% (active) |
| O=C(/C=C/c1c(F)cccc1Cl)c1ccc(O)cc1 | 32.3% (active) |
| O=C(CCl)NCc1c(Cl)cccc1-n1cccc1 | 35.6% (active) |
| CCOc1ccccc1CNC(=O)c1cc2oc3ccccc3c2n1C | 26.3% (active) |
| O=C(Nc1ccc(Cl)cc1)Nc1ccc(N2CCCC2)c(S(=O)(=O)Nc2ccccc2Cl)c1 | 24% (active) |
| Clc1ccc(Cn2ncc3c(NCc4ccco4)ncnc32)c(Cl)c1 | 31.2% (active) |
| Cc1cc(C(=O)CCl)c(C)n1CCc1ccc(Cl)cc1 | 30.7% (active) |
| O=C(Nc1nc(-c2ccccn2)cs1)c1ccc(F)c(S(=O)(=O)N2CCOCC2)c1 | 25.6% (active) |
| S=c1[nH]nc(-c2cc(-c3ccccc3)n[nH]2)n1/N=C/C(Br)=C/c1ccccc1 | 24.2% (active) |
| COc1cc(/C=C2\SC(=Nc3ccc(O)cc3)NC2=O)cc(OC)c1OC | 28.2% (active) |
| Oc1c(CN2CCCC2)cc(COCc2ccccc2)c2cccnc12 | 32.2% (active) |
| Nc1ccc(C(=O)OCc2nc3cc4ccccc4cc3[nH]2)cc1 | 34.5% (active) |
| C=CC[n+]1c(/C=C2\C=Cc3cc(C)ccc3N2CC)ccc2ccccc21 | 28.5% (active) |
| O=C(CCS(=O)(=O)c1ccc(Cl)cc1)Nc1nc(-c2ccncc2)cs1 | 25.6% (active) |
| COc1cc(/C=C/C(=O)c2ccc(O)cc2)ccc1OCC#N | 35.9% (active) |
| Cc1c(Cl)c([N+](=O)[O-])nn1Cc1ccc(C(=O)N/N=C\c2cc(Cl)ccc2O)o1 | 32.4% (active) |
